# Several values for one entry are separate records, joined by “and”; a condition that tells them apart may be missing. Identical values can stand only once. Results filed as inconclusive are left out. Activity calls are given as the source filed them. Rule for the calls, unless noted: active = hit-call score of the fitted dose curve at least 0.9, where 1 is the maximum; inconclusive = response in the unintended direction; inactive = score below 0.9.
# How the values were obtained:
# [1] = read-out: Cytochrome P450 2C19 (Homo sapiens) (UniProt P33261); test: CLD_CYP2C19_6hr: CellzDirect (CLD) Gene Expression Assay for xenobiotic metabolism (CYP2C19) at 6 hours (AID 2283678)
# Method in brief: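 CYP2C19 transcript induction was quantified by quantitative nuclease protection assay with chemiluminescent read-out, 6 h after dosing. Cells were primary human hepatocytes from two donor preparations, given fresh dosing solutions daily in 0.2% DMSO vehicle. Activity was relative to DMSO.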
# [2] = CCTE_Padilla_ZF_144hpf_TERATOSCORE: (Legacy) CCTE's 144 Hour Post-fertilization zebrafish Assay Teratoscore, Padilla Lab (AID 2283679; active = hit-call score of the fitted dose curve at least 0.9, where 1 is the maximum; inactive = score below 0.9;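 for AC50: zebrafish embryos with chorions exposed by immersion from 6-8 hpf to 5 dpf with daily renewal; teratogenicity score from eye scoring of death hatching and malformations at 144 hpf; higher score means more developmental defects relative to DMSO baseline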)
# Method in brief: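 Larvae scored by eye at 144 hpf for death, hatching and malformations after a day in clean Hanks'. Before that, daily-renewed exposure at 80 uM (0.4% DMSO, 26C) from roughly 6-8 hpf through 5 dpf, 4 embryos per chemical.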
# [3] = read-out: ABC Transporter (ABCB1), ABCB1 (gene 5243); test: CLD_ABCB1_24hr: CellzDirect (CLD) Gene Expression Assay for ABC Transporter (ABCB1) at 24 hours (AID 2283684);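 for AC50: potency for increase in ABCB1 mRNA relative to DMSO vehicle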
# Method in brief: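 ABCB1 mRNA induction versus 0.2% DMSO vehicle was read by qNPA chemiluminescence at 24 h. Cultured human hepatocytes from two donor preparations received daily fresh dosing, and phase-contrast cytotoxicity calls were annotated alongside the data.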
# [4] = read-out: Broad substrate specificity ATP-binding cassette transporter ABCG2 (Homo sapiens) (UniProt Q9UNQ0); test: CLD_ABCG2_24hr: CellzDirect (CLD) Gene Expression Assay for ABC Transporter (ABCG2) at 24 hours (AID 2283685)
# Method in brief: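 ABCG2 mRNA induction, read as gain of chemiluminescent signal over 0.2% DMSO, was measured by quantitative nuclease protection at 24 h. Cultured human liver hepatocytes were given fresh dosing solutions of test chemicals at several concentrations each day.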
# [5] = read-out: organic anion transporter (SLCO1B1), SLCO1B1 (gene 10599); test: CLD_SLCO1B1_24hr: CellzDirect (CLD) Gene Expression Assay for organic anion transporter (SLCO1B1) at 24 hours (AID 2283690)
# Method in brief: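 SLCO1B1 mRNA induction read at 24 h by quantitative nuclease protection assay (chemiluminescence), analyzed against DMSO baseline. Human hepatocyte cultures from separate donors received fresh dosing solutions daily; vehicle 0.2% DMSO; cytotoxicity flagged by phase-contrast morphology.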
# [6] = read-out: Glyceraldehyde-3-phosphate dehydrogenase (Homo sapiens) (UniProt P04406); test: CLD_GAPDH_24hr: CellzDirect (CLD) Gene Expression Assay for Baseline Control (Glyceraldehyde 3-phosphate dehydrogenase) at 24 hours (AID 2283692)
# Method in brief: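 GAPDH baseline-control readout: qNPA chemiluminescent mRNA signal in human primary hepatocytes harvested 24 h after daily dosing, normalised to 0.2% DMSO with positive fitting direction; cytotoxicity annotated by phase-contrast morphology.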
# [7] = read-out: Cytochrome P450 2B6 (Homo sapiens) (UniProt P20813); test: CLD_CYP2B6_24hr: CellzDirect (CLD) Gene Expression Assay for xenobiotic metabolism (CYP2B6) at 24 hours (AID 2283686)
# Method in brief: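 qNPA chemiluminescent measurement of mRNA at 24 hours in human primary hepatocyte cultures from two donor preparations, with daily fresh dosing and 0.2% DMSO vehicle as baseline. Morphology-based cytotoxicity flagged yes/no.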
# [8] = read-out: ABC Transporter (ABCB1), ABCB1 (gene 5243); test: CLD_ABCB1_48hr: CellzDirect (CLD) Gene Expression Assay for ABC Transporter (ABCB1) at 48 hours (AID 2283695);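 for AC50: potency for induction meaning increase of mRNA over DMSO vehicle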
# Method in brief: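 ABCB1 mRNA was measured by quantitative nuclease protection assay (chemiluminescence) 48 h after dosing. Human hepatocyte cultures from two separate donors received fresh dosing solutions daily for two days, with 0.2% DMSO as vehicle. Positive-direction fit against DMSO.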
# [9] = read-out: Cytochrome P450 2C9 (Homo sapiens) (UniProt P11712); test: CLD_CYP2C9_24hr: CellzDirect (CLD) Gene Expression Assay for xenobiotic metabolism (CYP2C9) at 24 hours (AID 2283688)
# Method in brief: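 Induction of CYP2C9 mRNA was quantified by quantitative nuclease protection assay (chemiluminescence), gain of signal versus 0.2% DMSO vehicle, 24 h after dosing. Human primary hepatocytes (two donors) received fresh chemical daily at multiple concentrations; morphology-based cytotoxicity flagged yes/no.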
# [10] = read-out: xenobiotic metabolism (CYP1A2), CYP1A2 (gene 1544); test: CLD_CYP1A2_24hr: CellzDirect (CLD) Gene Expression Assay for xenobiotic metabolism (CYP1A2) at 24 hours (AID 2283683)
# Method in brief: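 CYP1A2 mRNA induction measured by quantitative nuclease protection (chemiluminescent) in human primary hepatocytes 24 h after multi-concentration chemical dosing with daily fresh solutions. DMSO (0.2%) baseline; positive-direction fitting; morphology-based cytotoxicity noted.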
# Sequence of Cytochrome P450 2C19 (Homo sapiens) (P33261 whole entry, looked up): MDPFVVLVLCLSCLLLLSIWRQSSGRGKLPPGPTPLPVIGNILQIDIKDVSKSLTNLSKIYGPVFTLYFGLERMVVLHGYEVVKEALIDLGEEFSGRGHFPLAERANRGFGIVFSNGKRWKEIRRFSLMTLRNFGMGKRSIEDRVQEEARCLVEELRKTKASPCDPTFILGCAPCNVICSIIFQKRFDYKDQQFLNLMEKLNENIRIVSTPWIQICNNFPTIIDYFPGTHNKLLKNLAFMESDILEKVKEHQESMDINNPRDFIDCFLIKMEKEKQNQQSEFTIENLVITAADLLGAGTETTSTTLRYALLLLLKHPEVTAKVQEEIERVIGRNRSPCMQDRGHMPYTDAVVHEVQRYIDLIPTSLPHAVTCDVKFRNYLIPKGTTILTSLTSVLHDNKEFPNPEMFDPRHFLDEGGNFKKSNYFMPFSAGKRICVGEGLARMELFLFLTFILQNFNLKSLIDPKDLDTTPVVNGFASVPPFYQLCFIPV
# Sequence of Broad substrate specificity ATP-binding cassette transporter ABCG2 (Homo sapiens) (Q9UNQ0 whole entry, looked up): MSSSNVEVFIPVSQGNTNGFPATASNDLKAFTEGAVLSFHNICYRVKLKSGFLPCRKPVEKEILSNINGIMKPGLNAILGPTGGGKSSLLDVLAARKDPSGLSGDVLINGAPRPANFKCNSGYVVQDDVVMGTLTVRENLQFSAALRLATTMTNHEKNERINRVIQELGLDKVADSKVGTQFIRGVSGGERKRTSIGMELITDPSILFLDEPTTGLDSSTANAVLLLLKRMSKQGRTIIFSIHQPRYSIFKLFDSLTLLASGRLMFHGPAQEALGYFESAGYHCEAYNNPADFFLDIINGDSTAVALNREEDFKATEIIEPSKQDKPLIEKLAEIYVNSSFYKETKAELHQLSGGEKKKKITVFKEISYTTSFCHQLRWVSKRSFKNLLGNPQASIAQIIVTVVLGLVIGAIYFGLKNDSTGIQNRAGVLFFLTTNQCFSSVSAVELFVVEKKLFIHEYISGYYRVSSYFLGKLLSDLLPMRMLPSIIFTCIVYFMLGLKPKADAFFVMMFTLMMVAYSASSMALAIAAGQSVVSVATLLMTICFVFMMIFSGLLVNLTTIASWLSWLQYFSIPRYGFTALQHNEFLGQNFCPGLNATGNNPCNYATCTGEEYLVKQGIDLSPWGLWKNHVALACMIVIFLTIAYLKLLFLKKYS
# Sequence of Glyceraldehyde-3-phosphate dehydrogenase (Homo sapiens) (P04406 whole entry, looked up): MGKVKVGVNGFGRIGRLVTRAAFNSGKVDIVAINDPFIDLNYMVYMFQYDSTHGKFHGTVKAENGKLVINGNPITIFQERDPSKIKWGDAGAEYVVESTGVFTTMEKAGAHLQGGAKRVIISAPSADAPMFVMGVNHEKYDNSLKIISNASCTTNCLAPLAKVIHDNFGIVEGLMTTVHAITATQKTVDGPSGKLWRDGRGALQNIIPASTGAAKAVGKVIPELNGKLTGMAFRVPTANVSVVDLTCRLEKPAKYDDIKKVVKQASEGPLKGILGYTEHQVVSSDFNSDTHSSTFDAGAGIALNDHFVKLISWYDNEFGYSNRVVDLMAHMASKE
compound,measurement,setting,value
[2H]C1([2H])[n+]2ccccc2-c2cccc[n+]2C1([2H])[2H],outcome,[1],inactive
same,outcome,[2],inactive
same,outcome,[3],inactive
same,outcome,[4],inactive
same,outcome,[5],inactive
same,outcome,[6],inactive
O=C(O)COc1ccc(Cl)cc1Cl,outcome,[1],inactive
same,outcome,[2],inactive
same,outcome,[3],inactive
same,outcome,[4],inactive
same,outcome,[7],inactive
same,outcome,[6],inactive
same,outcome,[8],inactive
CCCN(CCOc1c(Cl)cc(Cl)cc1Cl)C(=O)n1ccnc1,outcome,[1],inactive
same,AC50,[2],5.63 µM (active)
same,AC50,[3],32.7 µM (active)
same,outcome,[4],inactive
same,AC50,[7],1.89 µM (active)
same,AC50,[8],20 µM (active)
C#CCN1C(=O)COc2cc(F)c(N3C(=O)C4=C(CCCC4)C3=O)cc21,outcome,[1],inactive
same,AC50,[2],4.15 µM (active)
same,outcome,[3],inactive
same,outcome,[4],inactive
same,AC50,[7],20 µM (active)
same,outcome,[9],inactive
same,outcome,[6],inactive
same,outcome,[8],inactive
O=C(O)C(F)(F)C(F)(F)C(F)(F)C(F)(F)C(F)(F)C(F)(F)C(F)(F)F,outcome,[1],inactive
same,outcome,[2],inactive
same,outcome,[3],inactive
same,outcome,[4],inactive
same,outcome,[7],inactive
same,outcome,[5],inactive
same,outcome,[6],inactive
same,outcome,[8],inactive
COC(=O)c1ccccc1S(=O)(=O)NC(=O)N(C)c1nc(C)nc(OC)n1,outcome,[1],inactive
same,outcome,[2],inactive
same,outcome,[10],inactive
same,outcome,[3],inactive
same,outcome,[4],inactive
same,outcome,[7],inactive
same,outcome,[9],inactive
same,outcome,[5],inactive
O=C(NC(=O)c1c(F)cccc1F)Nc1ccc(OC(F)(F)C(F)OC(F)(F)F)c(Cl)c1 (centres undefined),outcome,[1],inactive
same,outcome,[2],inactive
same,outcome,[3],inactive
same,outcome,[4],inactive
same,outcome,[7],inactive
same,outcome,[9],inactive
Cc1[nH]c(=O)n(C(C)(C)C)c(=O)c1Cl,outcome,[1],inactive
same,outcome,[2],inactive
same,outcome,[3],inactive
same,outcome,[7],inactive
same,outcome,[9],inactive
same,outcome,[6],inactive
same,outcome,[8],inactive
COC(=O)c1ccccc1CS(=O)(=O)NC(=O)Nc1nc(OC)cc(OC)n1,outcome,[1],inactive
same,outcome,[2],inactive
same,outcome,[3],inactive
same,outcome,[7],inactive
same,outcome,[9],inactive
same,outcome,[6],inactive
O=[N+]([O-])/N=C1\NCCN1Cc1ccc(Cl)nc1,outcome,[1],inactive
same,outcome,[2],inactive
same,outcome,[3],inactive
same,outcome,[4],inactive
same,outcome,[7],inactive
same,outcome,[6],inactive
same,outcome,[8],inactive
CCN(CC)C(=O)SCc1ccc(Cl)cc1,outcome,[1],inactive
same,AC50,[2],23.4 µM (active)
same,outcome,[3],inactive
same,outcome,[4],inactive
same,AC50,[7],3.93 µM (active)
same,outcome,[5],inactive
same,outcome,[8],inactive
O=S(=O)(O)C(F)(F)C(F)(F)C(F)(F)C(F)(F)C(F)(F)C(F)(F)C(F)(F)C(F)(F)F,outcome,[1],inactive
same,AC50,[2],23.8 µM (active) and 45.6 µM (active) and 7.44 µM (active)
same,outcome,[4],inactive
same,outcome,[7],inactive
same,outcome,[9],inactive
same,outcome,[6],inactive
same,outcome,[8],inactive
Clc1ccccc1-c1nnc(-c2ccccc2Cl)nn1,outcome,[1],inactive
same,outcome,[2],inactive
same,outcome,[3],inactive
same,outcome,[4],inactive
same,AC50,[7],0.00929 µM (active)
same,outcome,[9],inactive
CCS(=O)(=O)c1cccnc1S(=O)(=O)NC(=O)Nc1nc(OC)cc(OC)n1,outcome,[1],inactive
same,outcome,[2],inactive
same,outcome,[3],inactive
same,outcome,[4],inactive
same,outcome,[7],inactive
same,outcome,[5],inactive
same,outcome,[8],inactive
O=C1c2ccccc2C(=O)N1SC(Cl)(Cl)Cl,outcome,[1],inactive
same,AC50,[2],19.3 µM (active)
same,outcome,[3],inactive
same,outcome,[4],inactive
same,outcome,[5],inactive
same,outcome,[6],inactive
same,outcome,[8],inactive
CNC(=O)CSP(=S)(OC)OC,outcome,[1],inactive
same,outcome,[2],inactive
same,outcome,[3],inactive
same,outcome,[7],inactive
same,outcome,[6],inactive
same,outcome,[8],inactive
CNC(=O)Oc1cccc(N=CN(C)C)c1,outcome,[1],inactive
same,outcome,[2],inactive
same,outcome,[3],inactive
same,outcome,[9],inactive
same,outcome,[6],inactive
same,outcome,[8],inactive
COC(=O)c1ccccc1S(=O)(=O)NC(=O)Nc1nc(C)nc(OC)n1,outcome,[1],inactive
same,outcome,[2],inactive
same,outcome,[3],inactive
same,outcome,[4],inactive
same,outcome,[7],inactive
same,outcome,[5],inactive
same,outcome,[6],inactive
same,outcome,[8],inactive
Cc1cc(C)nc(NC(=O)NS(=O)(=O)c2ccccc2C(=O)OC2COC2)n1,outcome,[1],inactive
same,outcome,[2],inactive
same,outcome,[10],inactive
same,outcome,[3],inactive
same,outcome,[4],inactive
same,outcome,[7],inactive
same,outcome,[5],inactive
same,outcome,[6],inactive
same,outcome,[8],inactive
N#Cc1c(Cl)c(Cl)c(Cl)c(C#N)c1Cl,outcome,[1],inactive
same,AC50,[2],0.187 µM (active)
same,outcome,[3],inactive
same,outcome,[4],inactive
same,outcome,[7],inactive
same,outcome,[6],inactive
CC1(C)C(C=C(Cl)Cl)C1C(=O)OC(C#N)c1ccc(F)c(Oc2ccccc2)c1 (centres undefined),outcome,[1],inactive
same,AC50,[2],0.345 µM (active)
same,outcome,[10],inactive
same,outcome,[3],inactive
same,outcome,[7],inactive
same,outcome,[9],inactive
COc1nn(CSP(=S)(OC)OC)c(=O)s1,outcome,[1],inactive
same,AC50,[2],18.2 µM (active)
same,outcome,[3],inactive
same,outcome,[4],inactive
same,AC50,[7],1.97 µM (active)
same,outcome,[9],inactive
CCC(C)(C)C(=O)OC1=C(c2ccc(Cl)cc2Cl)C(=O)OC12CCCCC2,outcome,[1],inactive
same,AC50,[2],1.89 µM (active)
same,outcome,[3],inactive
same,outcome,[4],inactive
same,outcome,[7],inactive
same,outcome,[9],inactive
same,outcome,[8],inactive
CN1CSC(=S)N(C)C1,outcome,[1],inactive
same,AC50,[2],0.196 µM (active)
same,outcome,[3],inactive
same,outcome,[4],inactive
same,outcome,[9],inactive
same,outcome,[5],inactive
same,outcome,[6],inactive

# From PubChem BioAssay (EPA / NIEHS)
